Results taken from PubChem BioAssay AID624330 (Southern Research Specialized Biocontainment Screening …, 2012).
In all, about 340,000 compounds went through this assay and about 2,100 (0.62%) were called active.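 Rule for the calls: active = first-screen hits whose inhibition reached a set limit at any dose in the follow-up dose series; inconclusive = inhibition above the set first-screen limit but never retested; inactive = the rest.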 Not all results are given here. Entries with a potency or affinity are not part of this list.

target: Rac GTPase-activating protein 1 (Homo sapiens) (UniProt Q9H0H5); assay: blockers of MgcRacGAP-driven Rac1 GTP hydrolysis – biochemical, ADP Hunter fluorescence, primary and confirmatory, confirmation (AID 624330); details: MgcRacGAP-stimulated Rac1 GTP hydrolysis, at 30 µM, active compounds read high, GST-tagged Rac1 F28L mutant substrate;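 note: fluorescence reports GDP produced by GAP-driven GTP hydrolysis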
Sequence (Q9H0H5 whole entry, looked up): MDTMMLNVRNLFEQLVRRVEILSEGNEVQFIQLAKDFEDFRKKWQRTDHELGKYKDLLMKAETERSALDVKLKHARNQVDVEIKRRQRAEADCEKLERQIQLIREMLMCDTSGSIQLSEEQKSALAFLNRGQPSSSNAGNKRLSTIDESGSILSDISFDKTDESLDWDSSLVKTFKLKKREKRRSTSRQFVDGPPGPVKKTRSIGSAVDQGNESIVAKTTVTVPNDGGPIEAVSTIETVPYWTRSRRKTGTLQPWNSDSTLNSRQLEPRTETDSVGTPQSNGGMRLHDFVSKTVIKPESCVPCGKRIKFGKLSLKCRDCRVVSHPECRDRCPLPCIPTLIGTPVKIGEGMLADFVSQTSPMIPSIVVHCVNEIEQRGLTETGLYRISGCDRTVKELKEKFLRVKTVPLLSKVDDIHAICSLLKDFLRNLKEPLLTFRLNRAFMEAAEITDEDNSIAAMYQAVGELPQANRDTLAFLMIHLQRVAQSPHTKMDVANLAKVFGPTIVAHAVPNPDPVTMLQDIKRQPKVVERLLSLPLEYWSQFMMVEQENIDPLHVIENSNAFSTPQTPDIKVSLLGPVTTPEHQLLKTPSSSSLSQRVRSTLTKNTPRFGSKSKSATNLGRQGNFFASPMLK

inhibition, inactive:
COc1ccc(CNC(=O)COC(=O)CN2C(=O)C3CCCCC3C2=O)cc1 (stereo not drawn) 12.8%
CC(C)c1nccn1CCC(=O)O 7.06%
C[C@H]1CN([C@@H](C)CO)S(=O)(=O)c2ccc(Br)cc2O[C@H]1CN(C)C(=O)Cc1ccccn1 -10%
O=C1CC(c2ccccc2)Oc2cc(O)cc(O)c21 (stereo not drawn) 7.51%
O=C1C[C@@H](c2ccccc2)Oc2cc(O)cc(O)c21 7.07%
COc1ccccc1NC(=O)COc1cccc2c1CCNC2=O 5.13%
O=S(=O)(NCC(c1ccc2c(c1)OCO2)N1CCOCC1)c1ccc(Br)cc1 (stereo not drawn) 5.07%
CCCOC(=O)c1cc(-c2ccc(/C=C3/C(=O)N(C)C(=O)C(C#N)=C3C)o2)ccc1Cl 13.4%
CC1=C(C#N)C(=O)NC(=O)/C1=C/c1ccc(-c2ccc(S(N)(=O)=O)cc2)o1 25.6%
COC(=O)c1ccccc1NC(=O)C/C(C)=N/NC(=O)Cc1ccc(Cl)cc1 4.76%
CC(=O)N1CCc2cc(S(=O)(=O)CCC(=O)N(C)c3cc(C)ccc3C)ccc21 2.95%
COc1ccc(Cn2c(-c3ccc(OC)c(O)c3)nc3ccccc32)cc1O 11.2%
COc1ccc(CNc2ccc(Br)cc2)cc1 9.45%
Cc1ccc(NCc2cccnc2)cc1 9.95%
COc1ccc(CNc2ccc(C(=O)O)cc2)cc1 5.05%
COc1ccc(NC(=S)NCc2cccnc2)cc1 2.3%
O=C(O)c1ccc(C(=O)O)c(C(=O)c2ccc(NC(=O)c3ccccc3)cc2)c1 8.04%
O=C(O)C1(P(=O)(c2ccc(Cl)cc2)c2ccc(Cl)cc2)CCCC1 10.3%
Cc1ccc2cc(N)ccc2n1 10.9%
Cn1cc2ccc(N)cc2n1 6.58%
CC(C)(C)C(=O)N1CCC2CC1c1cc(Cl)ccc12 (stereo not drawn) 9.89%
CCN(CC)S(=O)(=O)c1ccc(N/N=C/c2cc(OC)ccc2O)nc1 5.07%
CCN(CC)S(=O)(=O)c1ccc(N/N=C/c2cccnc2)nc1 2.22%
CCOc1cccc(/C=N/Nc2ccc(S(=O)(=O)N(CC)CC)cn2)c1O 2.17%
CCN(CC)S(=O)(=O)c1ccc(N/N=C/c2cc(OC)c(OC)cc2OC)nc1 4.42%
CN(CC(=O)Nc1cccc(F)c1)C(=O)Cc1ccsc1 8.14%
Cc1cc(C)c2nc(NC(=O)C3CSC4(C)CCC(=O)N34)sc2c1 (stereo not drawn) 5.06%
CC1=C(C(=O)OC(C)C)C(c2ccc(Br)s2)NC(=O)N1 (stereo not drawn) 1.12%
O=C(NCC(c1cccnc1)N1CCOCC1)C1CCCCC1 (stereo not drawn) 0.64%
COC(=O)c1ccc(OC)c(CN2CCCN(Cc3ccc(F)cc3)S2(=O)=O)c1 6.78%
Cc1cccc(C)c1-n1cccc1/C=C1\SC(=S)N(c2cccc(C(=O)O)c2)C1=O -1.38%
O=C(O)CN1C(=O)/C(=C/c2ccc(SCc3ccccc3)o2)SC1=S 41%
O=C(NCC(c1ccco1)N1CCCC1)c1cccc(NS(=O)(=O)c2ccccc2)c1 (stereo not drawn) 7.02%
CC(=O)C1=C(O)C(=O)N(Cc2ccccc2)C1c1ccc(N(C)C)cc1 (stereo not drawn) 5.08%
COc1ccc(C2=NN(Cc3ccccc3)C3C(=O)NC(=O)C23)cc1 (stereo not drawn) 1.11%
O=C(N/C(=C/c1ccccc1)C(=O)N1CCCCCC1)c1ccccc1 4.23%
O=C(N/C(=C/c1ccccc1)C(=O)N1CCCCC1)c1ccccc1 7.71%
Cc1cc(C)c2[nH]c(=O)c(CN(CC3CCCO3)S(=O)(=O)c3ccc4c(c3)OCCO4)cc2c1 (stereo not drawn) -7.75%
O=C1C2C3C=CC(C3)C2C(=O)N1Nc1c(Cl)cc(Cl)cc1Cl (stereo not drawn) -1.67%
CCN(C(=O)CSc1nnc(-c2ccccc2Cl)n1C1CCCC1)C1CCS(=O)(=O)C1 (stereo not drawn) 10.2%
C=CCn1c(SCC(=O)NC2(C#N)CCCCC2)nnc1-c1ccncc1 -2.35%
CN1CCN(CCC(=O)Nc2ccc3c(c2)OCO3)CC1 9.52%
CCN1CCN(CCC(=O)Nc2ccc3c(c2)OCO3)CC1 -5.95%
O=C(CNCC1CCCO1)Nc1ccccc1N1CCCCCC1 (stereo not drawn) 15.5%
O=C(CN1CCOCC1)Nc1cccc(S(=O)(=O)N2CCCCCC2)c1 4.7%
CC1CCCC(C)N1S(=O)(=O)c1ccc(NC(=O)CNCC2CCCO2)cc1 (stereo not drawn) 13.2%
COc1ccc(N2CCN(CC(=O)Nc3ccc(C)cc3)CC2)cc1 6.34%
COc1ccc(S(=O)(=O)N2CCN(CC(=O)Nc3cccc(OC)c3)CC2)cc1 -0.54%
COc1ccc(NC(=O)c2ccc(NC(=O)CN3CCN(c4ccccc4)CC3)cc2)cc1 -2.48%
CC1(C)CC(=O)C=C(NCCN2CCN(C(=S)Nc3ccccc3)CC2)C1 7.52%
Cc1ccc(NS(=O)(=O)c2ccc3c(c2)NC(=O)C(C)C(=O)N3)c(Br)c1 (stereo not drawn) -1.09%
Cc1onc(-c2ccccc2)c1C(=O)c1c[nH]c(C(=O)NCc2ccccn2)c1 3.33%
c1ccc(NN(Cc2ccccn2)c2ccccc2)cc1 -6.65%
O=C(CCC(=O)c1cccs1)Nc1ncccc1O 11.4%
CCOC(CCNC(=O)c1cn(CC(C)C)c(=O)c2c1c1ccccc1n2C)OCC 17.2%
CC(=O)Nc1cccc(Oc2cc(C#N)c(C#N)cc2N2CCCCCC2)c1 5.07%
O=C(CNC1CCCC1)Nc1ccc(S(=O)(=O)N2CCCCC2)cc1 3.94%
O=C(CNCc1ccccc1Cl)Nc1ccc2c(c1)OCCO2 29.9%
O=C(CNC1CCCCC1)Nc1ccc(Cl)cc1 1.58%
O=C(CSCc1ccc(Cl)cc1)Nc1ccc2c(c1)OCCO2 5.15%
O=C(CN1CCN(c2ccccc2)CC1)Nc1ccc2c(c1)OCCO2 0.3%
O=C(CN1CCN(c2ccc(F)cc2)CC1)Nc1ccc2c(c1)OCCO2 9.33%
CC1CCCCN1CC(=O)Nc1ccc2c(c1)OCO2 (stereo not drawn) 31%
CC1CCCCN1CC(=O)Nc1ccc(Oc2ccccc2)cc1 (stereo not drawn) 9.36%
CCC(=O)Nc1ccc(NC(=O)CSc2nnnn2CC)cc1C 6.52%
CCOC(=O)COc1ccc(S(=O)(=O)N2CCN(c3ccccc3)CC2)cc1 8.59%
O=C(CSc1nnc(-c2ccccc2)c(-c2ccccc2)n1)Nc1ccc(Br)cn1 4.25%
Cn1c(=O)[nH]c(=O)c2c1nc(Br)n2C/C=N/Nc1ccccc1 3.62%
COc1ccc(N(CC(=O)Nc2ccc3c(c2)OCCO3)S(=O)(=O)c2cccnc2)cc1 -11.8%
CC(=O)c1ccc(S(=O)(=O)NCCC(=O)NCCc2c[nH]c3ccccc23)cc1 3.35%
CCCCOC(=O)C1=C(C)Nc2ncnn2C1c1ccc(OC)c(OC)c1OC (stereo not drawn) 0.42%
COc1ccccc1N1CCN(Cc2cc3c(cc2Br)OCCO3)CC1 2.26%
O=C(CNCC1CCCO1)Nc1ccccc1N1CCOCC1 (stereo not drawn) 22%
O=C(CN1CCCCCC1)Nc1ccc(Br)cc1 5.51%
O=C(CNC1CCCCCC1)Nc1ccccc1N1CCCCC1 8.73%
O=C(CN1CCCCC1)Nc1ccccc1 -4.92%
COc1ccc(N2CCN(Cc3cc4c(cc3Br)OCCO4)CC2)cc1 4.68%
Cc1ccc(NC(=O)c2cnccn2)cc1S(=O)(=O)N1CCCCCC1 6.35%
COc1ccc(-c2nc(NC3=NCCCCC3)sc2C)cc1 6.19%
CCCNC(=O)c1onc(CSc2ccc(Cl)cc2)c1C(=O)NCC1CC1 7.59%
COC(=O)c1ccc(NC(=O)c2cn(-c3ccccc3)nc2-c2ccncc2)cc1 -0.99%
CN(C)c1ccc2c3c(ccc(N(C)C)c13)COC2 -1.08%
CC(C)(C)N=Cc1cc(-c2ccccc2)sc1O 7.65%
CN=Cc1nc(-c2ccccc2)oc1O 10.2%
CCCn1c(N2CCN(C(=O)N3CCCCC3)CC2)nc2ccccc21 -9.24%
C#CCOCCOCCOCCNc1nc(N2CCN(C(=O)CCCCCCCCCCNC(=O)[C@@H](CCSC)n3cc(CCO)nn3)CC2)nc(N2CCN(C(=O)CCCCCCCCCCNC(=O)[C@H](CCSC)n3cc(CCO)nn3)CC2)n1 -2.72%
C#CCOCCOCCOCCNc1nc(N2CCOCC2)nc(N2CCN(C(=O)[C@H](CCCCN)n3cc(CN)nn3)CC2)n1 20.9%
C#CCOCCOCCOCCNc1nc(N2CCN(C(=O)CCCCCCCCCCNC(=O)[C@@H](CCSC)n3cc(CCO)nn3)CC2)nc(N2CCN(C(=O)CCCCCCCCCCNC(=O)[C@H](CCC(=O)O)n3cc(CCCCCN)nn3)CC2)n1 8.01%
C#CCOCCOCCOCCNc1nc(N2CCN(C(=O)[C@H](CCC(=O)O)n3cc(CN)nn3)CC2)nc(N2CCN(C(=O)[C@H](CCCCN)n3cc([C@@H](N)CC(N)=O)nn3)CC2)n1 8.54%
C#CCOCCOCCOCCNc1nc(N2CCN(C(=O)C([C@@H](C)O)n3cc([C@@H](N)CCCCN)nn3)CC2)nc(N2CCN(C(=O)C([C@@H](C)O)n3cc([C@@H](N)CCCCN)nn3)CC2)n1 (stereo partly drawn) 27.4%
C#CCOCCOCCOCCNc1nc(N2CCN(C(=O)[C@H](CCC(=O)O)n3cc([C@@H](N)CCCCN)nn3)CC2)nc(N2CCN(C(=O)[C@H](CCC(=O)O)n3cc([C@@H](N)CCCCN)nn3)CC2)n1 3.63%
C#CCOCCOCCOCCNc1nc(N2CCN(C(=O)[C@H](CCCCN)n3cc(CN)nn3)CC2)nc(N2CCN(C(=O)[C@H](CCC(=O)O)n3cc(CN)nn3)CC2)n1 10.3%
C#CCOCCOCCOCCNc1nc(N2CCN(C(=O)C([C@@H](C)O)n3cc([C@@H](N)CCCCN)nn3)CC2)nc(N2CCN(C(=O)[C@H](CCCCN)n3cc([C@@H](N)CC(N)=O)nn3)CC2)n1 (stereo partly drawn) 30.2%
